# Data published in PubChem BioAssay (NCI).
# Several values for one entry are separate records, joined by “and”; a condition that tells them apart may be missing. Equal entries are not always repeated. This is part of a sample that, as a whole, favours compounds with a hit. Of some 83,000 tested, about 20% had one in any assay.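 96-well plates, one dose, 48 hours. Percent growth reported; active if below 10.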 Activity calls are given as the source filed them.
# System: TK-10 renal
# Test: NCI-60 one-dose screen, 48 h (100 = growth as untreated, 0 = no growth, -100 = all killed)
# Settings: 10 µM unless noted
row,SMILES,growth
1,O=C1CC(c2ccccc2)NCCCCN2CC(CN1)C(C(O)c1ccccc1)C2=O (configuration not stated),97.8% [100 µM] (inactive) and 88.7% [100 µM] (inactive)
2,C=C1C(=O)O[C@H]2C[C@@]3(C)[C@H](O)CCC(=C)[C@@H]3[C@@H](OC(C)=O)[C@H]12,-98% [100 µM] (active) and -95.5% [100 µM] (active)
3,C=C(C)C1CC2(C)C(C)CC(OC(=O)/C(C)=C\C)CC2C(OC(=O)/C(C)=C\C)C1O (configuration not stated),34.6% [100 µM] (inactive) and 71% [100 µM] (inactive)
4,CCn1c2c(c3ccccc3c1=O)C(=O)c1ccccc1-2,73.6% [100 µM] (inactive) and -93.6% [100 µM] (active)
5,CC(=Nc1ccncc1)C(C)=Nc1ccncc1,-74.8% [100 µM] (active) and -52.5% [100 µM] (active)
6,C[C@@H]1C[C@](O)([C@@H](C)Cl)C(=O)O[C@@H]2CCN3CC=C(COC(=O)[C@]1(C)O)[C@H]23,66.6% [100 µM] (inactive) and 88% [100 µM] (inactive)
7,COc1ccccc1-c1n[nH]c(-c2ccccc2O)n1,84.4% [100 µM] (inactive) and 32.7% [100 µM] (inactive)
8,COC(=O)C(=O)C(C(=O)C(=O)Nc1nc2ccc(C)cc2s1)c1nc2ccc([N+](=O)[O-])cc2[nH]c1=O (configuration not stated),115% [100 µM] (inactive) and 75.4% [100 µM] (inactive)
9,O=C1C=CC=C/C1=C1\N=C(c2ccccc2OCC(=O)c2ccc(Br)cc2)SS1,65.8% [100 µM] (inactive) and 57.6% [100 µM] (inactive)
10,CC(C)O/N=C/c1cc(NC(=S)OC(C)C)ccc1Cl,53.5% [100 µM] (inactive) and 36.1% [100 µM] (inactive)
11,C[C@]12CC[C@@H]3c4ccc(OS(N)(=O)=O)cc4CC[C@H]3[C@@H]1CCC2=O,31.9% [100 µM] (inactive) and 68.9% [100 µM] (inactive)
12,CCC(C)C1(O)OC2CC3(C)OC(=CC3=O)/C(C)=C\C3OC(=O)C1(C)C32 (configuration not stated),41.8% [100 µM] (inactive) and -90.7% [100 µM] (active)
13,CCCCC1C(=O)N(c2ccc(S(=O)(=O)Nc3ccccn3)cc2)N(c2ccc(O)c(C(=O)O)c2)C1=O (configuration not stated),102% [100 µM] (inactive) and 94.2% [100 µM] (inactive)
14,COc1c2c(c3c(c1OC)c(=O)c1ccccc1n3C)OCO2,74.8% [100 µM] (inactive)
15,C=C(C)C(=O)OC1CC2(C)OC(=CC2=O)C(C)CC2OC(=O)C(=C)C12 (configuration not stated),-96.8% [100 µM] (active)
16,CC1C2(C)OC(=N)C(C#N)(C(c3cccc([N+](=O)[O-])c3)O2)C1(C#N)C#N (configuration not stated),108% [100 µM] (inactive)
17,Cc1ccc(OCC2OC(n3cnc4nc(Cl)nc(Cl)c43)CC2Oc2ccc(C)cc2)cc1 (configuration not stated),1.81% [100 µM] (active) and -100% [100 µM] (active)
18,C/C(=C\COc1cc(O)c2c(c1)C(=O)c1cc(C)cc(O)c1C2=O)CCC1OC1(C)C (configuration not stated),42.6% [100 µM] (inactive) and 20.6% [100 µM] (inactive)
19,CC1CC(=O)N(N(C)C)C2(C#N)C(=O)N=C(N)C12C#N (configuration not stated),-31.9% [100 µM] (active) and -94.2% [100 µM] (active)

row,SMILES,growth
1,N#Cc1nc(-c2cccc(-c3nc(C#N)c(N)o3)n2)oc1N,96.3% [100 µM] (inactive) and 84.9% [100 µM] (inactive)
2,CC(=O)c1ccc(NC(=O)/C(CC(=O)/C=C/c2ccccc2)=N/NC(N)=S)cc1,125% [100 µM] (inactive) and 43.7% [100 µM] (inactive)
3,CCCCCCCCOC(=O)C12Oc3ccc(-c4ccc5c(c4O)C(O)=C4C(=O)CC(C)C(O)C4(C(=O)OCCCCCCCC)O5)c(O)c3C(O)=C1C(=O)CC(C)C2O (configuration not stated),-21.8% [100 µM] (active) and -100% [100 µM] (active)
4,CC(=N\N=C\c1ccccn1)/C(C)=N/N=C/c1ccccn1,108% [100 µM] (inactive) and 118% [100 µM] (inactive)
5,COc1ccc2c(C)cc(N/N=C/c3ccc(C)s3)nc2c1,-66.6% [100 µM] (active) and -100% [100 µM] (active)
6,N#Cc1c(N)oc(-c2cccc([N+](=O)[O-])c2)c1C#N,-44.5% [100 µM] (active) and -69.6% [100 µM] (active)
7,COC(=O)/C(=N\NC(=S)NN)C(C(=O)OC)C(=O)C(=O)Nc1cccc(C(F)(F)F)c1 (configuration not stated),155% [100 µM] (inactive) and 108% [100 µM] (inactive)
8,COc1ccc(OC)c(N(CN2C(=O)CCC2C(=O)O)C(C)=O)c1 (configuration not stated),78.2% [100 µM] (inactive) and 103% [100 µM] (inactive)
9,O=C(Cc1nc2ccc(C(=O)c3ccccc3)cc2[nH]c1=O)C(=O)Nc1ccccc1[N+](=O)[O-],75.1% [100 µM] (inactive) and 12.6% [100 µM] (inactive)
10,CC(C)(C)c1cc(C2COC(=O)COCCOCC(=O)OCCOCCO2)cc(C(C)(C)C)c1O (configuration not stated),-69.6% [100 µM] (active) and -100% [100 µM] (active)
11,CC1CC2(OC2C)C(=O)OC2CCN(C)C/C=C(/COC(=O)C1(C)O)C2=O (configuration not stated),97.2% [100 µM] (inactive) and 101% [100 µM] (inactive)
12,CCOc1cc2c(cc1O)/C(=N/NS(=O)(=O)c1ccc(C)cc1)C[C@@H]1[C@@H]2CC[C@]2(C)[C@@H](O)CC[C@@H]12,-22.6% [100 µM] (active)
13,Cc1cc(S(=O)(=O)O)c(NC(=O)c2oc3cc(O)ccc3c(=O)c2C)cc1Cl,90.8% [100 µM] (inactive) and 91.7% [100 µM] (inactive)
14,CNC(=S)c1nnsc1N,103% [100 µM] (inactive) and 37.1% [100 µM] (inactive)
15,COc1cc([C@H]2OC[C@@H]3C(c4cc(OC)c5c(c4)OCO5)OC[C@H]23)cc(OC)c1OC (some centres not stated),84.5% [100 µM] (inactive) and 28.7% [100 µM] (inactive)
16,COc1ccc2nc(N/N=C/c3ccc(C)s3)cc(C)c2c1,-94.1% [100 µM] (active) and -97.3% [100 µM] (active)
17,COc1ccc2c(c1)N(C(C)=O)CN1C(=O)CCC21 (configuration not stated),93% [100 µM] (inactive) and 101% [100 µM] (inactive)
18,Cc1cc(N(CCC#N)CCC#N)ccc1/C=N/NC(=O)c1cc(Cl)ccc1O,76.6% [100 µM] (inactive) and 12.3% [100 µM] (inactive)
